Rows were chosen to be rich in hits. Some 6% of all compounds tested hit in one or more screens of this group.
Tau fibril ThT = qHTS for Inhibitors of Tau Fibril Formation, Thioflavin T Binding; Microtubule-associated protein tau (Homo sapiens), P10636; recombinant tau K18 P301L, heparin-induced fibrillization, ThT fluorescence; Potency, µM (doses to about 57.4 µM), without a hit: at the highest dose activity, negative = inhibition, actives largely listed as inhibitors; 270,000 tested, 2.1% active; further: nearly all actives have a fitted effect of over 55% in size
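Heparin-induced fibrillization of the P301L-mutant K18 repeat-domain fragment of human tau was followed by ThT binding in quantitative high-throughput format.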
VDR inhibitor = Inhibitors of the vitamin D receptor (VDR): qHTS; Vitamin D3 receptor (Homo sapiens), P11473; VDR-SRC2-3 peptide fluorescence polarization, 2 h; Potency, µM, for inactives: max response, negative = inhibition, actives largely listed as inhibitors; 400,000 tested, 0.93% active
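Compounds are added to VDR with labelled SRC2-3 coactivator peptide and held 2 h at room temperature. Inhibition of the VDR–peptide interaction is then read as a change in fluorescence polarization.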
Tau FP inhib = qHTS for Inhibitors of Tau Fibril Formation, Fluorescence Polarization. K18 P301L tau heparin fibrillization, Alexa594 FP, 6 h. 280,000 tested, 0.39% active. Microtubule-associated protein tau (Homo sapiens), P10636. AID 1468, 2008. Potency, µM (highest dose often 57.7 µM), for the others: at the highest dose activity, negative = inhibition, usual class: inhibitors; further: nearly all actives have a fitted effect of over 55% in size
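FP of Alexa 594-tau after heparin (20 uM) induction. Substrate: human K18 P301L, 15 uM unlabeled, 0.24 uM labeled. Buffer 100 mM sodium acetate pH 7. 6 hr, 37 C.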
Sfp PPTase inh = qHTS Assay for Inhibitors of Bacillus subtilis Sfp phosphopantetheinyl transferase (PPTase) | Biochemical Sfp PPTase activity, qHTS | Potency, µM, inactives show largest response in the series, negative = inhibition, actives largely listed as inhibitors | 310,000 tested, 3.5% active;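 further: the enzyme is Sfp with the accession as filed and its product quenches rhodamine fluorescence; 0% = enzyme reaction without inhibitor and -100% = no enzyme wells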
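Sfp 15 nM + cpd, 15 min RT; start w/ rhodamine-CoA 5 uM, BHQ-2-YbbR 12.5 uM (final); 50 mM Hepes pH 7.6, 10 mM MgCl2, 0.01% NP-40, 0.01% BSA; read 525/598 nm at 0 and 30 min.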
PLK1 PBD block = qHTS for Inhibitors of PLK1-PDB (polo-like kinase 1 - polo-box domain): Primary Screen; Serine/threonine-protein kinase PLK1 (Homo sapiens), P53350; Potency, µM, without a hit: max response, negative = inhibition, most hits filed as inhibitors; 360,000 tested, 2.8% active; Plk1 PBD binding of FITC phosphopeptide, fluorescence polarization; further: series mostly up to about 57 µM; nearly all actives have a fitted effect of over 65% in size
Target sequence (P53350 whole entry, looked up, the tested form may be a part): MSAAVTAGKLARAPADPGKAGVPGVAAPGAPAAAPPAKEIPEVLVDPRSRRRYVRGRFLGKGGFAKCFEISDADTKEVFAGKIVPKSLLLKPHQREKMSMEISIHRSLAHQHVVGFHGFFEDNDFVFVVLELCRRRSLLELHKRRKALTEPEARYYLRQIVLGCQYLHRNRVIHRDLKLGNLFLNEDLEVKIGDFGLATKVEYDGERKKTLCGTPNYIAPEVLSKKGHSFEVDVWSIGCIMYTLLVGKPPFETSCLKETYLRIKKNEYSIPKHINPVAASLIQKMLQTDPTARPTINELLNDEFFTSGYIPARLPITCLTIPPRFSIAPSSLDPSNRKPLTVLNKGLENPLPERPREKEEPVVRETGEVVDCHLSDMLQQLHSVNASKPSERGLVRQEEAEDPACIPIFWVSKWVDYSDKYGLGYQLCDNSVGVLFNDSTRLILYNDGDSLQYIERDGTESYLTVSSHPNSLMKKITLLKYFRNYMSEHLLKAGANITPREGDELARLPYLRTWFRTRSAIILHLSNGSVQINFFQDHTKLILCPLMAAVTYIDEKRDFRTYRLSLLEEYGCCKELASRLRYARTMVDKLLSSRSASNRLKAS
Tau fluor counter = Counterscreen qHTS for Inhibitors of Tau Fibril Formation, Fluorescence Polarization | tau K18 P301L (four-repeat tau fragment) Alexa594 fluorescence, heparin fibrillization | Potency, µM (titrated, usually from 57.7 µM), for inactives: at the highest dose activity change, negative = decrease | 280,000 tested, 0.93% active | AID 1463, 2008; further: nearly all actives have a fitted effect of over 55% in size
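Human K18 P301L tau (15 uM unlabeled plus 0.24 uM Alexa 594-labeled, final) in 100 mM sodium acetate pH 7 was mixed with compound and 20 uM heparin and incubated 6 hr at 37 C.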
* = called active by the depositor; ? = inconclusive; . = not tested or not shown; ! = not active in a repeat; [ ] = dose if it differs, or a comment. The call rests on the fitted dose curve; in most records, active means well fitted curve in the direction sought with a large enough effect; inconclusive means small, poorly fitted or top-dose-only effect, or another doubt; inactive means no such curve, though single readings can be large; an effect the other way counts as inactive or inconclusive. Unless noted, on the % scale 0 is the no-effect control and ±100 the full control effect; potency means the concentration at half of the fitted maximal effect.

SMILES	Tau fibril ThT	VDR inhibitor	Tau FP inhib	Sfp PPTase inh	PLK1 PBD block	Tau fluor counter
CCOC(=O)c1c(-c2ccccc2Cl)csc1NC(=O)c1cc(S(=O)(=O)N2CCOCC2)ccc1C	-10.7%	-13.4%	-1.4%	?	10.6µM*	1.8%
CN(C)/C=N/c1nc2nccc(-c3cccc(Cl)c3)n2n1	3.1%	-25.2%	-1.6%	16.1%	26.7µM*	1.3%
CC(=O)Nc1ccc(NC(=O)c2ccc(-c3ccnn3C)c3ccoc23)cc1	.	.	.	.	-12.0%	.
CCCC(=O)N(c1ccc2oc(=O)sc2c1)S(=O)(=O)c1cccs1	31.6µM*	?	?	?	-21.1%	-23.0%
CC(=O)c1sc(Nc2ccc3c(c2)OCO3)nc1C	.	.	.	.	-7.9%	.
CCOC(=O)c1c(C)[nH]c(C(=O)COC(=O)COc2ccccc2C=O)c1C	?	?	6.3%	-10.0%	18.9µM*	1.7%
Cc1ccc(C(=O)N/C(=C/c2ccc(C(C)C)cc2)C(=O)NCCCN2CCOCC2)cc1	9.9%	-7.9%	-10.8%	7.9%	4.1%	2.4%
CCOC(CNc1ncnc2sc(-c3ccccc3)cc12)OCC	.	17.9%	.	-17.9%	-1.9%	.
COC(=O)Nc1sc2c(c1C(=O)N1CCOCC1)CCC(C)C2 (stereo not given)	-16.0%	?	-8.5%	?	26.7µM*	-2.0%
COc1cc([N+](=O)[O-])ccc1NC(=O)N1CCCCCC1	.	-1.9%	.	10.3%	-4.6%	.
Cc1ccc(NC(=O)CSc2nc(-c3ccco3)cc(C(F)(F)F)n2)cc1	10.3%	-9.2%	?	.	.	-7.4%
C=CCn1c(SCC(=O)NC2CCS(=O)(=O)C2)nc2scc(C3CC3)c2c1=O (stereo not given)	?	5.8%	-11.5%	0.1%	-5.1%	-24.2%
Cc1sc(NC(=O)CCCC(=O)O)c(C(N)=O)c1-c1ccccc1	-8.4%	-9.9%	-1.4%	2.1%	29.9µM*	-6.0%
Cc1ccc(NC(=O)CC(C)S(=O)(=O)c2ccc3c(c2)NC(=O)CO3)cc1C (stereo not given)	-13.7%	-2.3%	-5.7%	15.2%	23.8µM*	-16.5%
COC(=O)[C@@]1(Cc2ccccc2)[C@H]2c3cc(C(=O)N(C)C)n(Cc4ccc(O)c(OC)c4)c3C[C@H]2CN1C(=O)c1ccccc1	?	.	0.6%	-4.3%	.	-17.4%
CCCOc1ccc(Cc2nn3c(=O)/c(=C/c4ccco4)sc3nc2=O)cc1	?	-6.9%	-10.7%	50.1µM*	-10.9%	-23.1%
COC(=O)NC(c1ccccc1)c1c[nH]c2ccc(OC)cc12 (stereo not given)	-9.1%	-0.3%	4.0%	18.9%	.	-12.9%
O=C1c2ccccc2NC(c2ccc(-c3cccc([N+](=O)[O-])c3)o2)N1O (stereo not given)	?	-0.4%	11.4%	3.3%	-16.0%	-21.7%
NCCSSCCN	14.1µM*	25.1µM*	?	44.7µM*!	?	-18.6%
O=C(O)c1ccc(Cn2cc(/C=C\[N+](=O)[O-])c3ccccc32)o1	.	12.6µM*	.	-26.5%	26.7µM*	.
Cc1ccc(Nc2nc(COC(=O)COc3ccc(C=O)cc3)cs2)cc1	?	1.5%	6.4%	-6.1%	4.8%	?
O=C(CSc1nc2c(sc3ccccc32)c(=O)n1CCCC(=O)NC1CCCC1)Nc1ccc(F)cc1	3.4%	-5.2%	?	.	.	-4.2%
Cc1ccc(NC(=O)C2(C)CCN2CCc2ccccc2)cc1 (stereo not given)	.	.	.	.	4.2%	.
COCCNC(=S)NNc1ccc(Cl)c(C(=O)O)c1	?	-14.7%	?	3.98µM*	26.7µM*	-14.3%
CN(CC#CC1(O)c2ccccc2-c2ccccc21)Cc1ccccc1	5.0%	-17.0%	-3.0%	44.7µM*	-1.9%	2.4%
CCn1cc(C(=O)NCc2ccc(C)o2)c2cc(OC)c(OC)cc2c1=O	?	-15.9%	?	35.5µM*	-4.3%	-14.1%

Compound activity: PubChem, National Center for Advancing Translational Sciences (NCATS)
